Six substances from ChEMBL document CHEMBL1201862, “PubChem BioAssay data set” (2004) can be followed below.

The campaign covered roughly 42,000 sequences. About 2,900 (6.9%) were called active. Cut-off read from the data, not from the text of the source: active = GI50 up to about 1.1 µM and inactive = higher. The sample as a whole holds a higher share of actives than the screen did. Potency and affinity values are given separately.

The test system of the test is T47D.
As for “[Bis(aminomethyl)tetramethylenesilane]dichloropaltinum(II), CHEMBL2146205”, the GI50 was determined as 5 µM.
As to “[Bis(aminomethyl)pentamethylenesilane]dichloropaltinum(II), CHEMBL2146202”, it took 1.34 µM to inhibit growth by half (GI50).
In turn, “[Bis(aminomethyl)tetramethylenesilane]tetrachloropaltinum(IV), CHEMBL2146189” yielded a GI50 of 0.184 µM.
With “[Bis(aminomethyl)pentamethylenesilane]tetrachloropaltinum(IV), CHEMBL2146204” the figure was 2.18 µM; with “[Bis(aminomethyl)dimethylsilane]tetrachloroplatinum(IV), CHEMBL2146190”, 14.6 µM; with CISPLATIN, CHEMBL11359, 14 µM.
